According to PubChem BioAssay:

Target: Voltage-gated potassium channel subunit beta-2 (Rattus norvegicus) (UniProt P62483)
Assay: inhibitors of rat Kvbeta2 reductase activity – biochemical, NADPH fluorescence, primary screen (AID 622);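 note: slope of raw intensity against log time taken from 70 to 1610 s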
Conditions: recombinant KvBeta, 4-cyanobenzaldehyde reduction, at 10 µM, active compounds read high;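 active = fluorescence slope higher than the sample average by over 3 SD (cut at about -0.22 in these data, passing the limit was not always enough); inactive = the rest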

Chain of Voltage-gated potassium channel subunit beta-2 (Rattus norvegicus) (P62483 whole entry, looked up): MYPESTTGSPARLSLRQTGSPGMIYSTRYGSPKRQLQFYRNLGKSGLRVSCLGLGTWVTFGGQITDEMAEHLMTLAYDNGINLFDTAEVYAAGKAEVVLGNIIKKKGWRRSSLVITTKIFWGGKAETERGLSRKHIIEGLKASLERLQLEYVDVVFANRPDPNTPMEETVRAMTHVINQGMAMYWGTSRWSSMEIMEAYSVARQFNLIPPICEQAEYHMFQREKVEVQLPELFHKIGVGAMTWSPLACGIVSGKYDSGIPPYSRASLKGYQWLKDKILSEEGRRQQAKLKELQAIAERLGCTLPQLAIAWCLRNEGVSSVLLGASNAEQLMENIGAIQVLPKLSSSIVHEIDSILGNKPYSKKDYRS

Fluorescence slope, inactive:
Cc1ccc(Cn2ncc3c(NCCCN4CCOCC4)ncnc32)cc1 -0.568
C/C(N)=C(/C#N)C(=O)COC(=O)COc1ccc(Cl)cc1 -0.414
Nc1c(C(=O)NCCc2ccccc2)nnn1Cc1ccccc1 -0.571
Cc1ccc(-n2c(Cc3cccn3C)nnc2SCC(=O)NCc2ccc3c(c2)OCO3)cc1 -0.419
COc1ccc(/C=N/n2c(=O)[nH]c3c([nH]c4ccc(C)cc43)c2=O)cc1CN1CCOCC1 -0.407
C=CCn1c(C)cc(C(=O)CSc2nc3ccccc3c(=O)[nH]2)c1C -0.52
O=C(NCc1ccco1)C1CCN(S(=O)(=O)N2CCC3(CC2)OCCO3)CC1 -0.317
CCOC(=O)c1c(C)oc2ccc(OCC(=O)N(CC)CC)cc12 -0.449
COc1ccc(-c2cc(C(=O)NCc3ccc(Cl)cc3)no2)cc1OC -0.19
O=C(Nc1cccnc1N1CCOCC1)c1ccco1 -0.221
COc1ccc2c(-c3cccnc3)cc(=O)[nH]c2c1 -0.39
CC1(C)CC(=O)C2=C(C1)Nc1nc(SCCN3CCOCC3)[nH]c(=O)c1C2c1cccs1 (centres undefined) -0.57
CCOc1ccc(C(=O)N(Cc2ccc(N(C)C)cc2)C2CCS(=O)(=O)C2)cc1 (centres undefined) -0.618
CC(C)Oc1ccc(-c2nn(-c3ccccc3)cc2/C=c2\sc3ncnn3c2=O)cc1 -0.279
CN(C)c1nc(Nc2ccc(Cl)cc2)nc(OCC#N)n1 -0.574
Cc1ccc(C)n1NC(=O)c1ccco1 -0.567
CCC1(C)Cc2c(C#N)c(N)n(-c3ccccc3)c(=O)c2CO1 (centres undefined) -0.622
O=C1CC(c2ccc(S(=O)(=O)N3CCN(c4ccccc4)CC3)cc2)CN1 (centres undefined) -0.289
COc1cccc(NC(=O)Cc2nnc(SCC(=O)c3ccccc3)n2C)c1 -0.5
CCCC1CC(C)(C(=O)Cn2[nH]c(=O)ccc2=O)OC1=O (centres undefined) -0.515
CS(=O)(=O)N(CC(=O)NC1CC1)c1cccc(F)c1 -0.555
COc1ccc2c(c1)CCc1c(C(=O)NCc3cccnc3)noc1-2 -0.462
CC(=O)Nc1ccc(S(=O)(=O)N(CC(=O)O)Cc2ccccc2)cc1 -0.575
O=S(=O)(NCCc1ccncc1)c1cc(Br)ccc1F -0.626
